# Test results as given in the supplement of paper PMC8728848.
# The entries come from a sample that favours the strongest signals as a whole.
# B1: Langerin K313I (Homo sapiens), Q9UJ71 (protein)
# chain: STLNAQIPELKSDLEKASALNTKIRALQGSLENMSKLLKRQNDILQVVSQGWKYFKGNFYYFSLIPKTWYSAEQFCVSRNSHLTSVTSESEQEFLYKTAGGLIYWIGLTKAGMEGDWSWVDDTPFNKVQSARFWIPGEPNNAGNNEHCGNIKAPSLQAWNDAPCDITFLFICKRPYVPSEP
# Key:
# Assay in all cases: glycan array binding signal (z-score within array); higher = stronger binding
# Details in all cases: glycan notation: IUPAC condensed, linker removed
# [1] = biological target: Fuc(a1-2)Gal(b1-3)GlcNAc(b1-3)Gal(b1-4)Glc
# Summary of the method: (§1)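 Negative Z-scores can be read as non-binding. The Z-score is calculated within each array and then averaged across arrays of one protein sequence at different concentrations or buffers and across linkers. Arrays, 3228 in all, were curated from the Consortium for Functional Glycomics database and kept only where the protein sequence was available.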
# [2] = biological target: Fuc(a1-2)Gal(b1-4)[Fuc(a1-3)]GlcNAc(b1-3)Gal(b1-4)[Fuc(a1-3)]GlcNAc(b1-3)Gal(b1-4)[Fuc(a1-3)]GlcNAc
# Summary of the method: as §1
# [3] = biological target: Fuc(a1-2)[Gal(a1-3)]Gal
# Summary of the method: as §1
# [4] = biological target: Fuc(a1-2)[Gal(a1-3)]Gal(b1-3)GlcNAc(b1-2)Man(a1-3)[Fuc(a1-2)[Gal(a1-3)]Gal(b1-3)GlcNAc(b1-2)Man(a1-6)]Man(b1-4)GlcNAc(b1-4)GlcNAc
# Summary of the method: as §1
# [5] = biological target: Fuc(a1-2)[Gal(a1-4)]Gal(b1-4)GlcNAc
# Summary of the method: as §1
# [6] = biological target: Fuc(a1-2)[GalNAc(a1-3)]Gal(b1-4)[Fuc(a1-3)]GlcNAc(b1-3)GalNAc
# Summary of the method: as §1
# [7] = biological target: Fuc(a1-2)[GalNAc(b1-3)]Gal
# Summary of the method: as §1
# [8] = biological target: Fuc(b1-3)GlcNAc
# Summary of the method: as §1
# [9] = biological target: Gal(a1-2)Gal
# Summary of the method: as §1
# [10] = biological target: Gal(a1-3)Gal(b1-3)[Fuc(a1-4)]GlcNAc(b1-2)Man(a1-3)[Gal(a1-3)Gal(b1-3)[Fuc(a1-4)]GlcNAc(b1-2)Man(a1-6)]Man(b1-4)GlcNAc(b1-4)GlcNAc
# Summary of the method: as §1
# [11] = biological target: Gal(b1-3)GlcNAc(b1-3)Gal(b1-4)Glc
# Summary of the method: as §1
# [12] = biological target: Gal(b1-3)GlcNAc(b1-3)Gal(b1-4)[Fuc(a1-3)]GlcNAc(b1-6)[Gal(b1-3)GlcNAc(b1-3)]Gal(b1-4)Glc
# Summary of the method: as §1
# [13] = biological target: Gal(b1-3)GlcNAc(b1-6)[Gal(b1-3)]GalNAc
# Summary of the method: as §1
# [14] = biological target: Gal(b1-3)[Fuc(a1-4)]GlcNAc(b1-3)Gal(b1-3)[Fuc(a1-4)]GlcNAc
# Summary of the method: as §1
# [15] = biological target: Gal(b1-4)GlcNAc
# Summary of the method: as §1
# [16] = biological target: Gal(b1-4)GlcNAc(b1-2)Man(a1-3)[Gal(b1-4)GlcNAc(b1-2)Man(a1-6)][Gal(b1-4)GlcNAc(b1-4)]Man(b1-4)GlcNAc(b1-4)[Fuc(a1-6)]GlcNAc
# Summary of the method: as §1
# [17] = biological target: Gal(b1-4)GlcNAc(b1-2)Man(a1-6)Man(b1-4)GlcNAc(b1-4)GlcNAc
# Summary of the method: as §1
# [18] = biological target: Gal(b1-4)GlcNAc(b1-3)Gal(b1-4)GlcNAc(b1-2)Man(a1-3)[Gal(b1-4)GlcNAc(b1-3)Gal(b1-4)GlcNAc(b1-2)Man(a1-6)]Man(b1-4)GlcNAc(b1-4)GlcNAc
# Summary of the method: as §1
# [19] = biological target: Gal(b1-4)GlcNAc(b1-3)Gal(b1-4)GlcNAc(b1-3)Gal(b1-4)GlcNAc(b1-3)Gal(b1-4)GlcNAc(b1-2)Man(a1-3)[Gal(b1-4)GlcNAc(b1-3)Gal(b1-4)GlcNAc(b1-3)Gal(b1-4)GlcNAc(b1-3)Gal(b1-4)GlcNAc(b1-2)Man(a1-6)]Man(b1-4)GlcNAc(b1-4)GlcNAc
# Summary of the method: as §1
# [20] = biological target: Gal(b1-4)GlcNAc(b1-3)Gal(b1-4)GlcNAc(b1-3)Gal(b1-4)GlcNAc(b1-3)Gal(b1-4)GlcNAc(b1-3)Gal(b1-4)GlcNAc(b1-3)Gal(b1-4)GlcNAc(b1-2)Man(a1-3)[Gal(b1-4)GlcNAc(b1-3)Gal(b1-4)GlcNAc(b1-3)Gal(b1-4)GlcNAc(b1-3)Gal(b1-4)GlcNAc(b1-3)Gal(b1-4)GlcNAc(b1-3)Gal(b1-4)GlcNAc(b1-2)Man(a1-6)]Man(b1-4)GlcNAc(b1-4)GlcNAc
# Summary of the method: as §1
# [21] = biological target: Gal(b1-4)GlcNAc(b1-3)Gal(b1-4)GlcNAc(b1-6)[Gal(b1-3)]GalNAc
# Summary of the method: as §1
# [22] = biological target: Gal(b1-4)GlcNAc(b1-3)GalNAc
# Summary of the method: as §1
# [23] = biological target: Gal(b1-4)GlcNAc(b1-3)[GlcNAc(b1-6)]Gal(b1-4)GlcNAc
# Summary of the method: as §1
# [24] = biological target: Gal(b1-6)Gal
# Summary of the method: as §1
# [25] = biological target: Gal3S(b1-3)GlcNAc
# Summary of the method: as §1
# [26] = biological target: Gal3S(b1-4)[Fuc(a1-3)]GlcNAc6S
# Summary of the method: as §1
# [27] = biological target: Gal6P(b1-4)GlcNAc
# Summary of the method: as §1
# [28] = biological target: GalNAc(b1-3)Gal
# Summary of the method: as §1
# [29] = biological target: GalNAc(b1-3)GalNAc
# Summary of the method: as §1
# [30] = biological target: GalNAc(b1-6)GalNAc
# Summary of the method: as §1
# [31] = biological target: GlcNAc(a1-3)Gal(b1-4)GlcNAc
# Summary of the method: as §1
# [32] = biological target: GlcNAc(b1-2)Man(a1-3)[GlcNAc(b1-4)][GlcNAc(b1-2)Man(a1-6)]Man(b1-4)GlcNAc(b1-4)[Fuc(a1-6)]GlcNAc
# Summary of the method: as §1
# [33] = biological target: GlcNAc(b1-3)Gal(b1-4)GlcNAc
# Summary of the method: as §1
# [34] = biological target: GlcNAc(b1-3)Gal(b1-4)GlcNAc(b1-2)[GlcNAc(b1-3)Gal(b1-4)GlcNAc(b1-6)]Man(a1-6)[GlcNAc(b1-3)Gal(b1-4)GlcNAc(b1-2)Man(a1-3)]Man(b1-4)GlcNAc(b1-4)GlcNAc
# Summary of the method: as §1
# [35] = biological target: GlcNAc(b1-3)Gal(b1-4)GlcNAc(b1-3)Gal(b1-4)GlcNAc(b1-2)Man(a1-3)[GlcNAc(b1-3)Gal(b1-4)GlcNAc(b1-3)Gal(b1-4)GlcNAc(b1-2)Man(a1-6)]Man(b1-4)GlcNAc(b1-4)[Fuc(a1-6)]GlcNAc
# Summary of the method: as §1
# [36] = biological target: GlcNAc(b1-3)Gal(b1-4)GlcNAc(b1-3)Gal(b1-4)GlcNAc(b1-2)[GlcNAc(b1-3)Gal(b1-4)GlcNAc(b1-3)Gal(b1-4)GlcNAc(b1-6)]Man(a1-6)[GlcNAc(b1-3)Gal(b1-4)GlcNAc(b1-3)Gal(b1-4)GlcNAc(b1-2)Man(a1-3)]Man(b1-4)GlcNAc(b1-4)[Fuc(a1-6)]GlcNAc
# Summary of the method: as §1
# [37] = biological target: GlcNAc(b1-3)Gal(b1-4)GlcNAc(b1-3)Gal(b1-4)GlcNAc(b1-3)Gal(b1-4)GlcNAc(b1-3)Gal(b1-4)GlcNAc(b1-2)Man(a1-3)[GlcNAc(b1-3)Gal(b1-4)GlcNAc(b1-3)Gal(b1-4)GlcNAc(b1-3)Gal(b1-4)GlcNAc(b1-3)Gal(b1-4)GlcNAc(b1-2)Man(a1-6)]Man(b1-4)GlcNAc(b1-4)[Fuc(a1-6)]GlcNAc
# Summary of the method: as §1
# [38] = biological target: GlcNAc(b1-3)Gal(b1-4)GlcNAc(b1-6)[GlcNAc(b1-3)]Gal(b1-4)GlcNAc
# Summary of the method: as §1
# [39] = biological target: GlcNAc(b1-3)[GlcNAc(b1-6)]Gal(b1-4)GlcNAc
# Summary of the method: as §1
# [40] = biological target: Kdn(a2-3)Gal(b1-3)GalNAc
# Summary of the method: as §1
# [41] = biological target: Man(a1-2)Man(a1-2)Man(a1-6)[Man(a1-3)]Man
# Summary of the method: as §1
# [42] = biological target: Man(a1-2)Man(a1-3)[Man(a1-2)Man(a1-6)]Man(a1-6)[Man(a1-2)Man(a1-2)Man(a1-3)]Man
# Summary of the method: as §1
# [43] = biological target: Man(a1-2)Man(a1-3)[Man(a1-6)]Man(a1-6)[Man(a1-2)Man(a1-3)]Man(b1-4)GlcNAc(b1-4)GlcNAc
# Summary of the method: as §1
# [44] = biological target: Man(a1-2)Man(a1-6)[Man(a1-3)]Man(a1-6)[Man(a1-2)Man(a1-2)Man(a1-3)]Man(b1-4)GlcNAc(b1-4)GlcNAc
# Summary of the method: as §1
# [45] = biological target: Neu5Ac(a2-3)Gal(b1-4)GlcNAc(b1-3)Gal(b1-4)GlcNAc
# Summary of the method: as §1
# [46] = biological target: Neu5Ac(a2-3)Gal(b1-4)GlcNAc(b1-3)Gal(b1-4)GlcNAc(b1-3)[Neu5Ac(a2-3)Gal(b1-4)GlcNAc(b1-3)Gal(b1-4)GlcNAc(b1-6)]GalNAc
# Summary of the method: as §1
# [47] = biological target: Neu5Ac(a2-6)Gal(b1-4)Glc
# Summary of the method: as §1
# [48] = biological target: Neu5Ac(a2-6)GlcNAc(b1-4)GlcNAc
# Summary of the method: as §1
# [49] = biological target: Neu5Gc(a2-3)Gal(b1-4)GlcNAc(b1-3)Gal(b1-4)GlcNAc(b1-2)Man(a1-3)[Neu5Gc(a2-3)Gal(b1-4)GlcNAc(b1-3)Gal(b1-4)GlcNAc(b1-2)Man(a1-6)]Man(b1-4)GlcNAc(b1-4)GlcNAc
# Summary of the method: as §1
binder,measurement,setting,value
B1,glycan array binding signal (z-score),[1],-0.379
same,glycan array binding signal (z-score),[2],-0.042
same,glycan array binding signal (z-score),[3],4.11
same,glycan array binding signal (z-score),[4],-0.164
same,glycan array binding signal (z-score),[5],-0.287
same,glycan array binding signal (z-score),[6],0.321
same,glycan array binding signal (z-score),[7],-0.358
same,glycan array binding signal (z-score),[8],-0.307
same,glycan array binding signal (z-score),[9],-0.155
same,glycan array binding signal (z-score),[10],0.468
same,glycan array binding signal (z-score),[11],-0.361
same,glycan array binding signal (z-score),[12],-0.333
same,glycan array binding signal (z-score),[13],-0.253
same,glycan array binding signal (z-score),[14],0.067
same,glycan array binding signal (z-score),[15],-0.346
same,glycan array binding signal (z-score),[16],-0.254
same,glycan array binding signal (z-score),[17],-0.235
same,glycan array binding signal (z-score),[18],0.326
same,glycan array binding signal (z-score),[19],0.149
same,glycan array binding signal (z-score),[20],0.037
same,glycan array binding signal (z-score),[21],0.134
same,glycan array binding signal (z-score),[22],-0.373
same,glycan array binding signal (z-score),[23],-0.314
same,glycan array binding signal (z-score),[24],-0.178
same,glycan array binding signal (z-score),[25],-0.376
same,glycan array binding signal (z-score),[26],-0.39
same,glycan array binding signal (z-score),[27],-0.298
same,glycan array binding signal (z-score),[28],-0.374
same,glycan array binding signal (z-score),[29],3.83
same,glycan array binding signal (z-score),[30],-0.384
same,glycan array binding signal (z-score),[31],-0.393
same,glycan array binding signal (z-score),[32],4.2
same,glycan array binding signal (z-score),[33],3.17
same,glycan array binding signal (z-score),[34],4.12
same,glycan array binding signal (z-score),[35],3.2
same,glycan array binding signal (z-score),[36],9.38
same,glycan array binding signal (z-score),[37],-0.005
same,glycan array binding signal (z-score),[38],10.1
same,glycan array binding signal (z-score),[39],6.18
same,glycan array binding signal (z-score),[40],0.361
same,glycan array binding signal (z-score),[41],7.95
same,glycan array binding signal (z-score),[42],3.54
same,glycan array binding signal (z-score),[43],-0.194
same,glycan array binding signal (z-score),[44],0.146
same,glycan array binding signal (z-score),[45],-0.396
same,glycan array binding signal (z-score),[46],-0.089
same,glycan array binding signal (z-score),[47],-0.278
same,glycan array binding signal (z-score),[48],-0.387
same,glycan array binding signal (z-score),[49],0.158
